# Measured values reported in PubChem BioAssay AID1347087 (National Center for Advancing Translational Sciences (NCATS), 2019).
# Results filed as inconclusive are left out. Values without a mark were called inactive. Activity calls are given as the source filed them. Calls follow the shape of the full dose curve.
# Assay: qHTS for Inhibitors of the Functional Ribonucleoprotein Complex (vRNP) of Lassa (LASV) Arenavirus: LASV Confirmatory Screen - GLuc reporter signal
# Settings: LASV minigenome vRNP, Gaussia luciferase reporter; series mostly up to 53.9 µM
Compound,Potency,"activity, negative = inhibition"
Nc1ccc([N+](=O)[O-])cc1O,0.396 µM (active),–
Cn1cc(-c2ccncc2)c(-c2ccc(OCc3ccc4ccccc4n3)cc2)n1,24.3 µM (active),–
CC1=C(C)C(=O)C(CCCCC#CCCCC#CCO)=C(C)C1=O,24.3 µM (active),–
Fc1ccc(CNc2ncnc3ccc(F)cc23)cc1,6.85 µM (active),–
Cc1ncc([N+](=O)[O-])n1CC(C)O (stereo unspecified),inactive,–
Clc1nccc2c1ccc1ccccc12,inactive,–
S=C(NCc1ccc2c(c1)OCO2)N1CCN(c2ncnc3c2oc2ccccc23)CC1,1.77 µM (active),–
COc1cc2c(cc1OC)CC(=O)N(CCCN(C)C[C@H]1Cc3cc(OC)c(OC)cc31)CC2,inactive,–
N#CC(=C(\N)Sc1ccccc1N)/C(C#N)=C(/N)Sc1ccccc1N,0.0685 µM (active),–
CC[C@@H](C(=O)O)[C@@H]1O[C@@H]([C@@H](C)[C@H](O)[C@H](C)C(=O)[C@H](CC)[C@H]2O[C@]3(C=C[C@@H](O)[C@]4(CC[C@@](C)([C@H]5CC[C@](O)(CC)[C@H](C)O5)O4)O3)[C@H](C)C[C@@H]2C)[C@@H](C)C[C@@H]1C,0.157 µM (active),–
C=C(C)[C@H]1Cc2c(ccc3c2O[C@@H]2COc4cc(OC)c(OC)cc4[C@@H]2C3=O)O1,0.0306 µM (active),–
CCCCCN=C(N)N/N=C/c1c[nH]c2ccc(OC)cc12,8.63 µM (active),–
CCC1OC2(C)C(O)C(/C=C/C=C/C=C/c3oc(=O)cc(OC)c3C)OC1(C)C2OC(C)=O (stereo unspecified),0.137 µM (active),–
COC(=O)c1nc(Cl)c(Cl)nc1N,4.85 µM (active),–
COCCOC(=O)C1=C(C)NC(C)=C(C(=O)OC/C=C/c2ccccc2)C1c1cccc([N+](=O)[O-])c1 (stereo unspecified),27.3 µM (active),–
CC(=O)[C@H]1CC[C@H]2[C@@H]3CCC4=CC(=O)CC[C@]4(C)[C@H]3CC[C@]12C,21.7 µM (active),–
Oc1cc(Cl)ccc1Oc1ccc(Cl)cc1Cl,25 µM (active),–
C=C(C)C1Cc2c(ccc3c2OC2COc4cc(OC)c(OC)cc4C2C3=O)O1 (stereo unspecified),0.0217 µM (active),–
Cc1ccc2c(c1)C1CN(C)CCC1N2 (stereo unspecified),inactive,–
CCOC(=O)OCC/C(SC(=O)OCC)=C(\C)N(C=O)Cc1cnc(C)nc1N,inactive,–
CC(O)(P(=O)(O)O)P(=O)(O)O,inactive,–
CCCCC[C@H](O)/C=C/C=C/C/C=C\CCCC(=O)O,–,4.46% [at 0.666 µM]
Cc1cc2c(C(C)C)c(O)c(O)c(C=O)c2c(O)c1-c1c(C)cc2c(C(C)C)c(O)c(O)c(C=O)c2c1O,9.68 µM (active),–
CCN(CC)C(=O)N[C@@H]1C=C2c3cccc4[nH]cc(c34)C[C@@H]2N(C)C1,inactive,–
CCCCC/C(C=O)=C\c1ccccc1,inactive,–
CCCCCC[C@H]1C(=O)O[C@H](C)[C@H](NC(=O)c2cccc(NC=O)c2O)C(=O)O[C@@H](C)[C@@H]1OC(=O)CC(C)C,0.0306 µM (active),–
